For 40 compounds, growth results are on record in PubChem BioAssay (NCI).

This is part of a sample that, as a whole, favours compounds with a hit. Of some 83,000 tested, about 20% had one in any assay.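 48-hour exposure, single concentration, 96-well plates; percent growth endpoint where 0 means no net growth. Active: below 10.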 A number with no mark means an inactive call. Active and inactive are the calls of the source.

In the assay the test system is HL-60(TB) leukemia. The assay is described as follows: NCI-60 one-dose screen, 48 h (100 = growth as untreated, 0 = no growth, -100 = all killed). To be noted: 10 µM unless noted.
On to `Cc1cc2nc3[nH]c4ccccc4c3nc2cc1C`, for which the growth was 55.2%.

In the case of `O=C(Cc1ccc2c(c1)OCCO2)Nc1nc2ccc(F)cc2s1`, the growth was 99.6%.

`N#CC(C#N)=Cc1c(-c2ccccc2)[nH]c2ccccc12`: the growth was -7.65% (active).

In the case of `CCOC(=O)Nc1nc2ccc(SCC(C)C)cc2s1`, the growth is 11.6%.

In the case of `CCN(CC)CC(C)(C)C(=O)/C=C/c1ccccc1`, the growth was 26.2%.

Take `Nc1n[nH]c2cccc(C#Cc3cccc(C(=O)Nc4cc(CN5CCOCC5)cc(C(F)(F)F)c4)c3)c12`: the growth was 16.6%.

Turning to `CCCCCCCCCCCCCCCC[N+]1(C)CCN(SN2CC[N+](C)(CCCCCCCCCCCCCCCC)CC2)CC1`, the growth was 0.773% (active).

Turning to `Cc1ccc(N2C(=O)CCC2=O)cc1`, the growth was 104%.

Regarding `COc1ccc(-c2nc3sccn3c2-c2ccnc(NCCNS(=O)(=O)c3ccc(C(F)(F)F)cc3)n2)cc1`, the growth is 4.59% (active).

As for `COc1ccc(N=Nc2cc(OC)c(OC)c(OC)c2)cc1`, the growth is 42.4%.

As to `Cc1ccc2c(c1)O/C(=C\c1ccc([N+](=O)[O-])o1)C2=O`, the growth was 17.2%.

Consider `O=C(CSc1nccc(Nc2ccc(S(=O)(=O)Nc3nccs3)cc2)n1)c1ccc(C(F)(F)F)cc1`, for which the growth was 103%.

Take `CCS(=O)(=O)N1CCN(c2ccc(Nc3ncc(C(N)=O)c(NC4CC4)n3)cc2)CC1`: the growth was 71.2%.

For `CO/C=C/C(=O)c1cc2cnc3c(=N)cc(NC(=O)C(C)C)c([nH]1)c23`, the growth is -0.789% (active).

In the case of `OC1COC(OCc2ccccc2)C(O)C1O` (stereo not given), the growth is 101%.

`O=C(/C=C/c1cn(-c2ccccc2)nc1-c1ccccc1)OCc1cn(-c2cccc([N+](=O)[O-])c2)nn1`: the growth was 93%.

On to `COc1ccc(C2NC3=C(CCCC3)C(C#N)(C#N)C2(C#N)C#N)cc1` (stereo not given), for which the growth was 41.3%.

As for `CC(C)Cc1cc(CNC(=O)C2[C@H]3CN(C(=O)c4ccccc4)C[C@@H]23)nn1-c1ccccc1` (stereo not given in full), the growth was 94.2%.

Turning to `COc1ccc2c(c1)CCCN2c1c2ccccc2nc2ccccc12`, the growth was 5.6% (active).

On to `O=C(Nc1ccc(F)cc1)c1cc2ccccc2cc1O`, for which the growth was 71.2%.

Consider `C=CC(=O)Nc1cccc(Nc2nc(Nc3ccc(OCCOC(F)F)cc3)ncc2F)c1`, for which the growth was 19.8%.

For `CC(C)(C)OC(=O)N1CC(Cn2cc(C(F)(F)F)c3c(Cl)ncnc32)C1`, the growth is -67.5% (active).

Take `Cc1ccc(/C=C(\C#N)n2nnc3cc(F)c(F)cc32)cc1`: the growth is -1.91% (active).

Take `CCOC(=O)C(CNc1ccccc1)C(=O)OCC`: the growth is 101%.

Turning to `Nc1c(C(=O)Nc2cccc(Cl)c2)sc2nc3c(cc12)C(O)CCC3` (stereo not given), the growth was 2.96% (active).

Consider `C=C(C)[C@@H]1CC[C@]2(C(=O)O)CC[C@]3(C)[C@H](CC[C@@H]4[C@@]5(C)CCC(NC(=O)c6cccc(OC(C)=O)c6OC(C)=O)C(C)(C)[C@@H]5CC[C@]43C)[C@@H]12` (stereo not given in full), for which the growth was -13.1% (active).

`COc1cc(C2CC(c3ccc(Cl)cc3)=NN2C(C)=O)ccc1Oc1nc2c(c(=O)n(C)c(=O)n2C)n1C` (stereo not given): the growth is 94.2%.

As for `Cc1cc2cc3c(=O)[nH]c(=O)cc-3n(CC(O)C(O)C(O)CO)c2cc1C` (stereo not given), the growth is 102%.

With `CCn1cc(CNc2ccc(C(=O)Nc3cc4cc(OC)c(OC)cc4c(C)n3)cc2)cn1`, the growth is 32.8%.

On to `COc1ccc(-c2cc(-c3cccc(Cl)c3)c(C#N)c(=O)[nH]2)c(OC)c1`, for which the growth is 95.6%.

On to `O=Cc1ccc(F)cc1`, for which the growth is 103%.

As to `CC(C)n1nc(C#Cc2cccc(O)c2)c2c(N)ncnc21`, the growth was -57.9% (active).

As for `COc1ccc(-c2nnc(COc3ccc(Cl)cc3Cl)o2)cc1OC`, the growth is 89.3%.

Take `CN1CCC(OC2c3ccccc3CCc3ccccc32)CC1`: the growth was 99.1%.

For the compound `Nc1nc(N)c2c(n1)NC1(C=C(O)c3ccccc31)C1=C(N2)c2ccccc2C1=O` (stereo not given), the growth was 71%.

Turning to `CCOC(=O)/C(=C(\C)N)C1CC(=O)NC1=O` (stereo not given), the growth is 99.9%.

On to `O=C(Nc1ccccc1)Nc1ccc(C(=O)/C=C/c2ccc(N3CCCC3)cc2)cc1`, for which the growth was 35.2%.

For the compound `CC(C)(C)[Si](C)(C)OC1[C@@H](O[Si](C)(C)C(C)(C)C)[C@@H](CNC(=O)NC(=O)CCl)O[C@H]1n1cnc2c(NC(=O)Nc3ccccc3)ncnc21` (stereo not given in full), the growth was -73.1% (active).

With `Cc1ccc(Sc2ccccc2N)cc1`, the growth was 115%.

Consider `O=[N+]([O-])c1ccc(-c2nc(-c3ccccc3)c(-c3ccccc3)n2-c2ccccc2)cc1`, for which the growth was -16.4% (active).
